High-throughput results: PubChem, several laboratories
Candida biofilm – kills Candida albicans biofilms; C. albicans biofilm + clotrimazole, Alamar Blue; inhibition, % at 6 µM; actives 0.14% (n = 85,000); AID 834;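 active = inhibition above 20%; inactive = inhibition below 20%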;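 note: preformed 24 hr biofilms exposed to compound for 48 hr; 0% = biofilm without compound and 100% = blank killed by clotrimazole plus chlorhexidine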
S1P2 antag – S1P2 (human) receptor antagonism. cell-based S1P2 antagonist assay, inhibition at 5 uM. inhibition, % at 5 µM. actives 0.21% (n = 97,000); in the data active = inhibition above about 45%;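 note: CRE beta-lactamase reporter cells expressing human S1P2 stimulated with S1P; 0% = agonist at EC80 alone and 100% = agonist plus reference antagonist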
Target sequence (O95136 whole entry, looked up): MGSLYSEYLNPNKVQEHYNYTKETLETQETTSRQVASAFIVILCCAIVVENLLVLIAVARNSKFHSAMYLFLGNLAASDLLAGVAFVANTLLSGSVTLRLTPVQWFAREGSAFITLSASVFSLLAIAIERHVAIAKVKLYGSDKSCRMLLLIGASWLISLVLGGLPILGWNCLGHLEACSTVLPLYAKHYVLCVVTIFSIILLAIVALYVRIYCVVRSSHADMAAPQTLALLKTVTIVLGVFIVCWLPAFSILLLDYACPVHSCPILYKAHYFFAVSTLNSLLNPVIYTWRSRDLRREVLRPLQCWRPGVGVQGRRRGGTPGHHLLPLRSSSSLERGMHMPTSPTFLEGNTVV
GALR2 antag – GALR2 (human) receptor antagonism; inhibition, % at 4 µM; actives 0.39% (n = 140,000); O43603; GALR2-expressing cells, antagonist mode;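 note: cells stimulated with galanin 1-16 at roughly its EC80; 0% = agonist challenge control and 100% = basal control without agonist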
GALR2 agonist – activates the human galanin receptor 2. AID 803. activation, % (concentration not given with the values). O43603. actives 0.48% (n = 140,000). GALR2-expressing cells, agonist activation read-out; in the data active = activation above about 5%, passing the limit was not always enough;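 note: 0% = vehicle buffer wells and 100% = reference agonist at full effect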
S1P2 ag – activates the human S1P2 receptor | activation, % at 4.5 µM | O95136 | actives 0.46% (n = 97,000) | S1P2-expressing cell line, agonist reporter read-out; in the data active = activation above about 16%;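 note: 0% = vehicle low control and 100% = maximal reference agonist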
Phagocytosis inh – blocks phagocytosis by macrophages; J774A.1 macrophage IgG-bead phagocytosis, imaging; inhibition, % at 5 µM; actives 0.07% (n = 110,000); AID 1029;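 active = inhibition above the mean of the plate negative controls plus 5 SD, cut at about 13% in these data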;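 note: phagocytic index as fraction of beads internalized from green versus red external bead signal; plate controls were DMSO negative control for no effect and cytochalasin-D positive control for full effect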
GALR2 ant conf – GALR2 (human) antagonism confirmed; shares compounds with GALR2 antag; GALR2-expressing cells, antagonist mode, inhibition; inhibition, % at 4 µM; actives 60% (n = 480); AID 866;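 note: cells stimulated with galanin at about its EC80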
BLA inhib ctr – inhibits beta-lactamase reporter in GALR2 antagonist counterscreen. shares compounds with GALR2 antag. CHO NFAT-BLA reporter, beta-lactamase FRET, thapsigargin-stimulated. inhibition, % at 4.2 µM. actives 36% (n = 480);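 active = inhibition above the mean inhibition across tested compounds plus 3 SD, cut at about 27% in these data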;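 note: 0% = 500 nM thapsigargin stimulated wells and 100% = unstimulated BSA only wells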
Starred values were filed as active, the others as inactive; . = no result shown; ! = not active in a repeat. Shown are actives, neighbours in structure and some others; about 1.3% of the full set was active somewhere. Cut-off read from the data, not from the text of the source, unless noted: active = inhibition above about 27%; inactive = the rest.

SMILES	Candida biofilm	S1P2 antag	GALR2 antag	GALR2 agonist	S1P2 ag	Phagocytosis inh	GALR2 ant conf	BLA inhib ctr
CC1NC(=O)N(C)C2NC(=O)N(C)C(c3ccccc3)C12 (stereo not drawn)	2	.	17	-2	.	0	.	.
O=C(NCCCN1CCN(CCCNC(=O)c2cccc([N+](=O)[O-])c2)CC1)c1cccc([N+](=O)[O-])c1	.	.	-2	-1	.	-3	.	.
c1ccc(-c2cc3c(-n4cccc4)ncnc3o2)cc1	-1	2	10	-1	-1	-1	.	.
COc1ccc(NC(=O)CSc2nnc3c4c(nc(-c5ccccc5)n23)CC(C)(C)OC4)cc1	.	.	-13	-1	.	-3	.	.
CCC(C)C1NC(=S)N(C2CCCCC2)C1=O (stereo not drawn)	.	-19	9	0	-4	.	.	.
CC(C)c1ccc(Nc2cnn(C34CC5CC(CC(CC(=O)O)(C5)C3)C4)c(=O)c2Cl)cc1	-2	-4	-10	-2	-7	.	.	.
CCCCCCN1C(=O)C(O)=C(C(C)=O)C1c1ccc(Cl)cc1 (stereo not drawn)	1	.	5	-3	.	-2	.	.
Cc1nn(C)c(C)c1N1C(=O)c2cccc3c(Br)ccc(c23)C1=O	0	45	29*	1	-7	.	30*	18
Cc1cc(C(=O)OCC(=O)Nc2ccccc2[N+](=O)[O-])c2ccccc2n1	.	.	40*	-1	.	-2	11	9
CS(=O)(=O)N1CCN(C(=O)CCC2CCCC2)CC1	7	9	-9	-3	-8	.	.	.
COc1cc(CSc2nnnn2-c2ccc(C)cc2)cc(OC)c1OC	0	.	43*	-1	.	-1	41*	14
O=S1(=O)C=CC(Nc2cccc(Cl)c2)C1 (stereo not drawn)	3	-22	-4	-2	0	0	.	.
Cc1ccc(C2CC(c3ccccc3)=NN2C(=O)CSc2nnc(-c3ccc(Cl)cc3)o2)o1 (stereo not drawn)	.	16	-4	-2	-1	0	.	.
O=C(O)Cc1sc(N/N=C\c2ccccc2)nc1-c1ccccc1	.	.	29*	-1	.	3	11	1
O=c1c(Cl)c(Cl)cnn1-c1ccccc1	.	.	88*	-3	.	7	92*	78*
Cc1cc(C)c(OC2(c3ccccc3)OC(=O)c3ccccc32)c(C)c1 (stereo not drawn)	.	4	-13	0	0	.	.	.
CCCC(c1nnnn1Cc1ccco1)N1CCN(C2CCCC2)CC1 (stereo not drawn)	5	.	69*	-2	.	-2	7	27*
CCOc1ccc(OCC)c(NC(=O)CSc2nc3c(c(=O)n(C)c(=O)n3C)n2C)c1	1	.	.	.	.	-2	.	.
CCOC(=O)c1cnn(-c2nc3c(C)cccc3s2)c1C	.	6	32*	-4	-4	-1	-1	4
Cc1ccn2c(Nc3ccc4c(c3)OCO4)c(-c3ccccn3)nc2c1	.	.	30*	-2	.	-2	20	26
CCCSc1nnc(NC(=O)c2sc3nc(-c4cccs4)ccc3c2N)s1	.	55*	38*	-4	-12	-1	21	34*
COc1ccc(OC)c(NC=C2C(=O)OC3(CCCCC3)OC2=O)c1	7	-13	50*	0	-3	.	5	5
Nn1cnnc1N/N=C/c1cc(Br)cc(Br)c1O	.	-10	31*	-4	-1	-2	8	0
Cn1c(SCC(=O)Nc2ccc3cn[nH]c3c2)nnc1-c1cccs1	8	10	30*	-2	-6	-3	18	14
CNC(=O)c1cc2c(=O)n3cc(C)ccc3nc2n(Cc2ccco2)c1=N	9	.	.	.	.	0	.	.
SMILES	Candida biofilm	S1P2 antag	GALR2 antag	GALR2 agonist	S1P2 ag	Phagocytosis inh	GALR2 ant conf	BLA inhib ctr
CN(C)c1ccc(NC2=C(Cl)C(=O)c3ccccc3C2=O)cc1	.	.	41*	0	.	-10	48*	9
CCc1ccc2c(c1)C1(NN=C(c3cccc4ccccc34)S1)C(=O)N2 (stereo not drawn)	2	27	29*	1	-7	.	13	10
CCS(=O)(=O)c1c([N+](=O)[O-])ncn1C	.	.	28*	-3	.	-4	23	1
O=C1c2cccc3c([N+](=O)[O-])ccc(c23)C(=O)N1c1ccccn1	.	67*	34*	2	-8	0	49*	44*
O=C(OCn1ncc(Cl)c(Cl)c1=O)c1cccc(C(F)(F)F)c1	.	30	46*	-1	1	.	66*	43*
CCOc1cc(C(=O)N(C)Cc2cc3cc(OC)ccc3[nH]c2=O)cc(OCC)c1OCC	0	27	-1	-2	-7	0	.	.
